{"source": "PubChem BioAssay (NCATS)", "note": "“And” between values parts separate entries of the source, which are not always exact repeats. Equal entries are not always repeated. Results filed as inconclusive are left out. A call without a number means that no potency is given here. Values without a mark were called inactive. The source made the active and inactive calls. Calls follow the shape of the dose curve; as a rule, active = well fitted cell-killing curve with a large enough effect; inconclusive = small, poorly fitted or top-dose-only effect, or effect the other way; inactive = no such curve, though single readings can be large or run the other way. Potency is read from the fitted curve at half-maximal effect."}
{"assay": "Viability qHTS for spleen associated tyrosine kinase inhibitor (SYKi) naive MV4-11 cells (AID 1963823); also: nearly all actives have a fitted effect of over 40% in size", "details": "MV4-11 AML viability, CellTiter-Glo luminescence, 72 h; series mostly up to 45 µM", "source_text": "Department of Medicine, Hematology/Oncology\nUniversity Hospital Frankfurt, Germany.\nTrials have shown promising clinical activity of the selective SYK inhibitor entospletinib in patients with high expressing HOXA9/MEIS1 acute leukemias. As the development of resistance mechanisms is a common problem in the use of targeted drugs, we performed a chemical library screen to identify drug sensitivities in SYK inhibitor resistant AML cells. […] Glucocorticoids are potent immunosuppressants which work in part by inhibiting the transcription of cytokine genes.\nDescribed herein is a viability screen to look for activity in the SYK inhibitor naive cell line against four NCATS compound libraries (MIPE 5.0, NPC, NPACT, and Kinase) totaling 11372 compounds. Active hits were reacquired for confirmation and further secondary assay testing.\nSEQUENCE No. (e.g., 1, 2, 3, etc.); […] (e.g., Cells, Incubation, Reagent, etc.); VALUE; DESCRIPTION.\n1; Media; 2uL; white, solid-bottom Corning assay plate.\n2; Compounds; 23nL; Echo acoustic dispenser.\n3; Cell; 5uL; 500 cells per well.\n4: Incubation; 72hr; 37 C, 5% CO2, 95% humidity.\n5; Reagent; 3uL; CellTiter-Glo reagent (Promega).\n6; Incubation; 10min; room temperature.\n7; Detection; Luminescence; ViewLux plate reader (PerkinElmer).\nNOTES (numbers refer to Sequence numbers above\n1. Quantitative high-throughput screening (qHTS) of small molecule compounds was conducted on naive SYKi MV4-11 cell line.\n2. Twenty-three nanoliter of small molecule compounds were added to each assay plates using the Echo acoustic dispenser (Beckman Coulter).\n3. Cells were seeded into the assay plates at a final density of 500 cells in 5uL of media per well using the Multi-drop Combi dispenser.\n4. Plates were covered with stainless steel gasketed lids and incubated for 72 hours at standard cell culture conditions.\n5. Viability was assessed by adding 3uL of CellTiter-Glo detection reagent (Promega).\n6. Plates were covered with gasket lids and incubated for 10 minutes at room temperature.\n7. Luminescence was measured on a ViewLux plate reader (PerkinElmer)."}
{"smiles": "COc1cc([C@@H]2Oc3c(OC)cc(CCCO)cc3[C@@H]2CO[C@@H]2O[C@H](CO)[C@@H](O)[C@H](O)[C@H]2O)ccc1O", "Potency": "inactive"}
{"smiles": "CCCNC(=O)NS(=O)(=O)c1ccc(Cl)cc1", "Potency": "inactive"}
{"smiles": "COc1cc2c(cc1O)CCN[C@]21CS[C@@H]2c3c(OC(C)=O)c(C)c4c(c3[C@H](COC1=O)N1[C@@H]2[C@H]2c3c(cc(C)c(OC)c3O)C[C@@H]([C@@H]1O)N2C)OCO4", "Potency": "0.0014 µM (active)"}
{"smiles": "CCN1CCN(C(=O)N[C@@H](C(=O)N[C@@H]2C(=O)N3[C@@H]2SC(C)(C)[C@H]3C(=O)O)c2ccccc2)C(=O)C1=O", "Potency": "inactive"}
{"smiles": "C[C@@H]1O[C@@H](O[C@@H]2[C@@H](O)[C@H](O[C@@H]3[C@@H](O)[C@@H](O)[C@H](O[C@H]4[C@H](OC(=O)[C@]56CCC(C)(C)C[C@H]5C5=CCC7[C@@]8(C)C[C@H](O)[C@H](O[C@@H]9O[C@H](C(=O)O)[C@@H](O)[C@H](O)[C@H]9O)[C@@](C)(CO)C8[C@H](O)C[C@@]7(C)[C@]5(C)C[C@H]6O)O[C@@H](CO)[C@@H]4O)O[C@H]3C)OC[C@H]2O)[C@H](O)[C@H](O)[C@H]1O", "note": "(stereo not given in full)", "viability (% of control)": "90.8% [at 9.25 µM]"}
{"smiles": "CCc1cc(CC[C@]2(C3CCCC3)CC(O)=C(Cc3nc4nc(C)cc(C)n4n3)C(=O)O2)cc(CC)n1", "Potency": "10.3 µM (active)"}
{"smiles": "C[C@H]1NCc2cc(-c3ccc4c(=O)c(C(=O)O)cn(C5CC5)c4c3OC(F)F)ccc21", "Potency": "inactive"}
{"smiles": "O=C(OC[C@H]1O[C@@H](Oc2ccccc2COC(=O)C2(O)C=CCCC2O)[C@H](O)[C@@H](O)[C@@H]1O)c1ccccc1", "note": "(stereo not given in full)", "Potency": "inactive"}
{"smiles": "C=C1C(=O)O[C@H]2C1CCC(C)=C1C(=O)C=C(C)[C@@]12O", "note": "(stereo not given in full)", "Potency": "7.31 µM (active)"}
{"smiles": "O=C(O)[C@H](O)c1ccccc1", "Potency": "inactive"}
{"smiles": "O=C1CCCC2=C1C(c1[nH]ncc1Cl)N=C(Nc1nc3ccccc3o1)N2", "note": "(stereo not given)", "Potency": "8.33 µM (active)"}
{"smiles": "C[C@@H](Oc1cc(-n2cnc3ccc(OC4CCN(C)CC4)cc32)sc1C(N)=O)c1ccccc1C(F)(F)F", "Potency": "0.0184 µM (active)"}
{"smiles": "C=C(C)C1CC2(CO)C(=CC1=O)CCC(O)C2C", "note": "(stereo not given)", "Potency": "inactive"}
{"smiles": "O=C1NC(=O)/C(=C\\c2ccc(-c3ccc(F)cc3)o2)S1", "Potency": "14.8 µM (active)"}
{"smiles": "CC1CC(O)C2(OC1=O)OC1C(O)C3C4CCC5CC(OC6OC(CO)C(O)C(O)C6OC6OC(C)C(O)C(O)C6O)CCC5(C)C4CCC3(C)C1C2C", "note": "(stereo not given)", "Potency": "inactive"}
{"smiles": "CC1(C)CCC2(C(=O)OC3OCC(O)C(O)C3O)CCC3(C)C(=CCC4C5(C)CC(O)C(OC6OC(COC7OCC(O)C(O)C7O)C(O)C(O)C6O)C(C)(C)C5CCC43C)C2C1", "note": "(stereo not given)", "viability (% of control)": "68.8% [at 9.25 µM]"}
{"smiles": "Cn1cc[nH]c1=S", "Potency": "inactive"}
{"smiles": "O=c1[nH]c2ccccc2n1CCCN1CCN(C(c2ccccc2)c2ccccc2)CC1", "Potency": "15 µM (active)"}
{"smiles": "CC(=O)c1ccc(S(=O)(=O)NC(=O)NC2CCCCC2)cc1", "Potency": "inactive"}
{"smiles": "CCn1c(=O)c2cc(C(N)=O)c(N)nc2n(C2CC2)c1=O", "Potency": "inactive"}
{"smiles": "O=C(c1ccc(F)c(F)c1Nc1ccc(I)cc1F)N1CC(O)([C@@H]2CCCCN2)C1", "Potency": "326 nM (active) and 235 nM (active)"}
{"smiles": "O=C(/C=C/c1ccccc1O)O[C@@H]1O[C@H](CO)[C@@H](O)[C@H](O)[C@H]1O", "Potency": "inactive"}
{"smiles": "C[C@@H]1O[C@@H](O[C@H]2[C@H](OC(C#N)c3ccc(O)cc3)O[C@H](CO)[C@@H](O)[C@@H]2O)[C@H](O)[C@H](O)[C@H]1O", "note": "(stereo not given in full)", "Potency": "inactive"}
{"smiles": "Cc1ccc2ccc(Cl)cc2n1", "Potency": "inactive"}
{"smiles": "COc1cccc(CN(C(=O)CC(C)(C)C)[C@H]2C[C@H](C(=O)N3CCNCC3)N(Cc3ccc4c(c3)OCO4)C2)c1", "Potency": "18.4 µM (active)"}
{"smiles": "Cc1cc(-c2nncc3c(C(C)(C)C)c(OCc4ncnn4C)nn23)no1", "Potency": "inactive"}
{"smiles": "O=C(O)[C@H](Cc1ccccc1)Oc1ccc(-c2ccccc2)cc1", "Potency": "inactive"}
{"smiles": "NC(=O)Nc1cc(-c2cccc(F)c2)sc1C(=O)NC1CCCNC1", "note": "(stereo not given)", "Potency": "inactive"}
{"smiles": "Cc1ccccc1N=Nc1ccc(N=Nc2c(O)ccc3ccccc23)c(C)c1", "Potency": "inactive"}
{"smiles": "COC(=O)C1=C(C)NC(C)=C(C(=O)OC)C1c1ccccc1[N+](=O)[O-]", "Potency": "13.3 µM (active)"}
{"smiles": "CCCn1cnc2c1c(=O)n(CCCCC(C)=O)c(=O)n2C", "Potency": "inactive"}
{"smiles": "CN1C(=O)c2ccccc2NC(=O)[C@]12O[C@@H]2c1cccc(O)c1", "Potency": "inactive"}
{"smiles": "OC[C@H]1O[C@@H](O[C@@H]2[C@@H](CO)O[C@](O)(CO)[C@H]2O)[C@H](O)[C@@H](O)[C@H]1O", "Potency": "inactive"}
{"smiles": "CCCCCCCCCCCCCC(=O)N[C@H](CO)[C@H](O)c1ccc([N+](=O)[O-])cc1", "Potency": "26.3 µM (active)"}
{"smiles": "CC(C)=CCC/C(C)=C/CO", "Potency": "inactive"}
{"smiles": "COc1cc2ncnc(Nc3ccc(O)c(Br)c3)c2cc1OC", "Potency": "1.16 µM (active) and 662 nM (active)"}
{"smiles": "COC1OC(O)C2(CCC3(O2)C(C)CC2OC(=O)C4(C)CCCC3(C)C24)C1O", "note": "(stereo not given)", "Potency": "inactive"}
{"smiles": "CN(C)/C(N)=N/C(=N)N", "Potency": "inactive"}
{"smiles": "CC1CCC2C(C(=O)O)=CC3C(O)C(C)(C)CC123", "note": "(stereo not given)", "Potency": "inactive"}
{"smiles": "O=C(Nc1ccc(-c2ccnc(Nc3ccc(N4CCOCC4)cc3)n2)cc1)C1CCCN1", "note": "(stereo not given)", "Potency": "1.66 µM (active)"}
